Source: PubChem BioAssay (National Center for Advancing Translational Sciences (NCATS))
Compounds with a hit are over-represented: about 12% of the library has one in this group of screens.
HP1b binding inh = blocks HP1-beta chromodomain binding to methylated histone tails; P83916; AlphaScreen HP1-beta / biotin-H3K9me3 peptide binding; Potency, µM (titrated, usually from 114 µM), for the others: at the highest dose activity change, negative = inhibition, most hits filed as inhibitors; actives 0.56% (n = 390,000); further: nearly all actives have a fitted effect of over 70% in size
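AlphaScreen: HP1-beta (50 nM) preformed 30 min with biotin-H3(1-18)K9me3 peptide (50 nM) in PBS pH 7.4, 0.01% Tween-20. Compound added for 30 min at RT, then streptavidin donor/nickel chelate acceptor beads (10 ug/mL) for 30 min.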
BAZ2B inh = inhibitors of human BAZ2B bromodomain | AID 504333 | Potency, µM (top dose mostly 114 µM), for the others: at the highest dose activity change, negative = inhibition, usual class: inhibitors | AlphaScreen BAZ2B-H3K14Ac peptide displacement | actives 4.4% (n = 360,000) | Q9UIF8; further: on the % scale 0 is the no-effect control and ±100 the full control effect; nearly all actives have a fitted effect of over 60% in size
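Compounds, titrated to a top concentration of 110 uM, were incubated 30 min at room temperature with preformed BAZ2B/acetyl-K14 H3 peptide complex (50 nM each). Proximity signal was measured by AlphaScreen after 20 min with beads.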
Sfp PPTase inh = blocks B. subtilis Sfp PPTase activity | Potency, µM, inactives show largest response in the series, negative = inhibition, actives largely listed as inhibitors | AID 1490 | actives 3.5% (n = 310,000) | Biochemical Sfp PPTase activity, qHTS;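 further: the enzyme is Sfp with the accession as filed and its product quenches rhodamine fluorescence; 0% = enzyme reaction without inhibitor and -100% = no enzyme wells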
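Sfp 15 nM + cpd, 15 min RT; start w/ rhodamine-CoA 5 uM, BHQ-2-YbbR 12.5 uM (final); 50 mM Hepes pH 7.6, 10 mM MgCl2, 0.01% NP-40, 0.01% BSA; read 525/598 nm at 0 and 30 min.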
G9a inh = blocks human histone lysine methyltransferase G9a. AID 504332. actives 8.8% (n = 350,000). Q96KQ7. Potency, µM (highest dose often 102 µM), for the others: at the top dose activity, negative = inhibition, actives largely listed as inhibitors. G9a H3K9 monomethylation, AlphaScreen, 2 h; further: on the % scale 0 is the no-effect control and ±100 the full control effect; nearly all actives have a fitted effect of over 75% in size
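Compounds were preincubated with 20 nM G9a for 15 min, after which biotinylated H3K9 peptide (500 nM) and SAM (20 uM) started a 2 h room-temperature reaction. Monomethylated product was quantified by antibody-based AlphaScreen chemiluminescence.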
JMJD2A Tudor = JMJD2A Tudor domain (human) inhibition. O75164. AlphaScreen JMJD2A-Tudor / H3K4me3 peptide binding. Potency, µM (top dose mostly 114 µM), without a hit: at the top dose activity change, negative = inhibition, actives largely listed as inhibitors. actives 4.4% (n = 390,000). AID 504339; further: on the % scale 0 is the no-effect control and ±100 the full control effect; nearly all actives have a fitted effect of over 50% in size
The depositor's hits bear a star; ? = inconclusive; · = no result given; ! = repeats disagree; [ ] = another dose, or the depositor's remark. The call rests on the fitted dose curve; in most records, active means well fitted curve in the direction sought with a large enough effect; inconclusive means small, poorly fitted or top-dose-only effect, or another doubt; inactive means no such curve, though single readings can be large; an effect the other way counts as inactive or inconclusive. Potency means the concentration at half of the fitted maximal effect.

SMILES | HP1b binding inh | BAZ2B inh | Sfp PPTase inh | G9a inh | JMJD2A Tudor
COc1cc(C(=S)N2CCCC2)cc(OC)c1OS(=O)(=O)c1ccc(NC(C)=O)cc1 | ? | -28% | 35µM* | 32µM* | ?
Fc1ccc2[nH]c3c(N4CCN(c5ccccc5)CC4)ncnc3c2c1 | -10% | 40µM* | -3% | ? | ?
CCOC(=O)C1=CN(Cc2cccc(-c3ccc(Cl)nc3)c2)S(=O)(=O)N(C)C1C (configuration not stated) | 63% | · | · | · | 14%
Cc1ccc(CNC(=O)Nc2ccc(OC(F)(F)F)cc2)n1C | -3% | ? | 6% | 50µM* | -35%
Cc1cc(NC(=O)CN2CCN(c3ncccn3)CC2)no1 | ? | 56µM* | -18% | 8.9µM* | 20µM*
C/C(=N\NC(=O)COc1ccc(C(C)(C)C)cc1)c1ccc(N2CCOCC2)cc1 | 28% | -23% | 2% | 10µM* | -20%
N=c1c2c(ncn1-c1ccccc1)Oc1ccc3ccccc3c1C2c1ccc2c(c1)OCO2 (configuration not stated) | · | · | · | · | 45µM*
CCOC(=O)c1ccccc1NC(=O)CN(c1cc(C(F)(F)F)ccc1Cl)S(C)(=O)=O | 36% | -1% | · | 1%[59 µM] | -1%
COc1ccc(CNc2ncnc3cc(OC)c(OC)cc23)cc1 | 55% | 12% | 1% | 40µM* | -21%[11.4 µM]
O=[N+]([O-])c1ccc(/C=N/n2c(-c3cccnc3)n[nH]c2=S)cc1 | -1% | 3% | ? | -127% | 8.9µM*
COc1cccc(N2CCN(C(=O)c3ccccc3SCC(=O)NCc3ccco3)CC2)c1 | 40% | -38% | · | -2%[12.7 µM] | -36%
COc1ccccc1NC(=O)c1ccc2c(c1)N(CC#N)C(=O)C(C)(C)O2 | 22% | -8% | 6% | -16% | 6%
NNC(=O)c1cn2ccccc2n1 | 28% | 18µM* | 79µM* | 3.2µM* | 20µM*
O=C(O)CCN1CCc2ccccc2C1c1cccs1 (configuration not stated) | 36% | -38% | -8% | 50µM* | 3%
O=C(N/N=C/c1cc(Br)ccc1OC(=O)c1ccc(Br)cc1)c1ccncc1 | ? | 50µM* | 6% | 21% | 89µM*
S=C1NC2=C(CCCC2=C2SCCS2)C(c2ccccc2)N1 (configuration not stated) | -16% | ? | -7% | 10µM* | ?
COc1cc2ncnc(NCc3ccco3)c2cc1OC | 20% | -35% | -2% | ? | -26%
c1ccc(SCCCCNC2CCCC2)cc1 | -18%[57 µM] | 56µM* | -13% | 8.9µM* | 3.2µM*
COc1ccc(N2CCN(C(=O)c3cccc(S(=O)(=O)N4CCCc5ccccc54)c3)CC2)cc1 | 3% | ? | · | 8%[12.7 µM] | ?
COc1ccc2sc(-c3ccccc3OC)c(-c3ccc(OC)c(F)c3)c2c1 | 54% | -1% | · | 9%[0.501 µM] | 1%
COc1ccc(OC)c(/C(O)=C/C(=O)C(=O)Nc2cc(C)cc(C)c2)c1 | 36% | 7% | -1% | -11%[59 µM] | -24%
O=C(NCc1cccnc1)c1cc2ccccc2oc1=O | -9% | -2% | -10% | 50µM* | -9%
CCOc1ccc(-n2c(=O)c3c4c(sc3n(Cc3cccc(C)c3)c2=O)CCCC4)cc1 | 42% | 0% | · | 1%[59 µM] | 8%
O=C(NCCc1ccc(F)cc1)c1ccc(NS(=O)(=O)c2ccc3[nH]c(=O)[nH]c3c2)cc1 | 30% | 6% | · | 9%[0.501 µM] | 5%
CC(C)N=C1NN=C(c2cccs2)CS1 | -12% | -14% | -21% | 20µM* | -7%[57.1 µM]
SMILES | HP1b binding inh | BAZ2B inh | Sfp PPTase inh | G9a inh | JMJD2A Tudor
CCN1C=C(Cc2ccc(OC)cc2)C2=C(C1)C(c1ccc(OC)cc1)C(C#N)=C(N)O2 (configuration not stated) | -29% | 45µM* | -22% | ? | ?
O=C(c1ccncc1)N1CCC2(CC1)CCN(c1ccccn1)CC2 | · | · | 8% | 0%[12.7 µM] | ·
COc1ccc(S(=O)(=O)N2CCCCC2)cc1NC(=O)C1CSC2(C)CCC(=O)N12 (configuration not stated) | 40% | -10% | 8% | · | -21%
C/C(=N\NC(=O)c1ccn(C)n1)c1cccc(NC(=O)c2ccncc2)c1 | -5% | -5% | 8% | 18% | 10µM*
CCN(CC)N=Nc1ccc(C(=O)O)cc1 | 40% | 1% | 1% | 2µM* | -2%
Cc1ccc(NC(=O)C2=CCN(S(=O)(=O)c3ccc(F)cc3)CC2)c(C)c1 | 48% | 0% | 32% | ? | -8%
Oc1c(Cl)cc(CN2CCOCC2)c2cccnc12 | -26% | 7.9µM* | · | -1%[2.33 µM] | 11µM*
CN(Cc1cc(Cl)cc(Cl)c1O)Cc1c(O)ccc2ccccc12 | -7%[57 µM] | · | · | · | ?
Cc1nn2c(N)csc2nc1=O | · | ? | 50µM* | 79µM* | ·
CC(=O)N(CCC(Cc1ccccc1)c1ccco1)Cc1ccco1 (configuration not stated) | 1% | ? | 45µM* | ? | -35%
CCn1c(-c2csc(C(C)C)c2)n[nH]c1=S | ? | -10% | -24% | 1.6µM* | 10µM*
O=C(Nc1ccc(NC(=O)c2ccccc2Cl)cc1)c1cccnc1 | 27% | 7% | 18% | 20% | -6%
CC(C)N1CCN(Cc2cccc(-c3ccco3)c2)CC1CCO (configuration not stated) | -12% | -31% | -4% | 25µM* | -18%
c1ccc(CNCc2nnc(-c3cc4ccccc4[nH]3)o2)cc1 | · | · | · | · | -12%
COc1cc(NC(=S)Nc2cccc(Cl)c2Cl)c(OC)cc1Cl | -11% | 8% | 50µM* | ? | -18%
C/C=C/c1ccc(OCCCNC2CCCC2)c(OC)c1 | ? | ? | ? | ? | 7.9µM*
CN(C)c1ccc(N=Cc2ccco2)cc1 | 16µM* | -108% | 45µM* | 10µM* | 28µM*
O=C(CCCSc1nc2ccccc2[nH]1)NCc1ccc(Cl)cc1 | 43% | -2% | 15% | 10µM* | -17%
CCC(C)(C)n1nnnc1C(c1cc2cc(C)cc(C)c2[nH]c1=O)N1CCN(C(=O)c2ccco2)CC1 (configuration not stated) | 18% | 1% | 45µM* | ? | -16%
COc1ccc(N2CCN(C(=O)c3cc4c(=O)oc5ccc(C)cc5c4s3)CC2)cc1 | 29% | -4% | · | -3%[59 µM] | -8%
O=C(O)c1ccc(N2C(=O)c3[nH]nc(-c4ccccc4)c3C2c2cccc(F)c2)cc1 (configuration not stated) | 35% | · | · | 10%[59 µM] | -2%
CC(C)(C)c1ccc(OCC(=O)NNC(=S)NC(=O)c2ccccc2[N+](=O)[O-])c(Br)c1 | ? | -26% | 40µM* | 45µM* | ?
Cc1ccc(N2CC(C(=O)Nc3nc4ccc(S(C)(=O)=O)cc4s3)CC2=O)cc1 (configuration not stated) | 35% | ? | 45µM* | · | -22%
COc1ccc(N2CCOCC2)c(NC(=O)c2ccc(Br)o2)c1 | 13% | ? | -8% | ? | -10%
Cc1cc(NC(=O)Cn2nnc3sc4c(c3c2=O)CCC(C(C)(C)C)C4)no1 (configuration not stated) | -14% | -21% | -6% | -2% | ?
CCc1ccc(-c2cc(-c3n[nH]c(=S)n3CC)c3ccccc3n2)cc1 | · | ? | 3% | ? | ·
Cc1ccc2c(c1)c1c3n2CCN(CC(O)CNC(C)C)C3CCC1 (configuration not stated) | 0% | ? | 6% | ? | ?
Cc1ccc(C(=O)Nc2ccc3c(c2)OCO3)cc1 | -4% | -36% | 4% | ? | -34%
